Assay [1] is described as follows: qHTS assay to identify small molecule antagonists of the androgen receptor (AR) signaling pathway using the MDA cell line in the presence of 0.5 nM R1881 - cell viability counter screen (AID 1259242). Note: nearly all actives have a fitted effect of over 45% in size. The method in brief:
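MDA-kb2 cells (human breast carcinoma, stably carrying MMTV-luciferase reporter) were exposed to compounds with 0.5 nM R1881 (final) for 16 hr at 37C, 0% CO2; viability then read as live-cell protease fluorescence (CellTiter-Fluor, 30 min) in the same wells.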
(In qHTS, concentration-response curves come from the screen itself.)

The target in assay [2] is Estrogen receptor (Homo sapiens) (UniProt P03372). The assay can be described thus: qHTS assay to identify small molecule antagonists of the estrogen receptor alpha (ER-alpha) signaling pathway using the BG1 cell line in the presence of 0.1 nM 17-beta-estradiol (AID 1259244). Note: nearly all actives have a fitted effect of over 50% in size. The method in brief: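 VM7Luc4E2 cells (endogenous full-length ER-alpha, stable 4xERE-luciferase) were grown 5 days in phenol red-free medium with charcoal-stripped FBS, then exposed 22 h at 37C to compounds plus 0.1 nM (final) 17beta-estradiol; ONE-Glo luminescence read-out.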
Sequence of Estrogen receptor (Homo sapiens) (P03372 whole entry, looked up): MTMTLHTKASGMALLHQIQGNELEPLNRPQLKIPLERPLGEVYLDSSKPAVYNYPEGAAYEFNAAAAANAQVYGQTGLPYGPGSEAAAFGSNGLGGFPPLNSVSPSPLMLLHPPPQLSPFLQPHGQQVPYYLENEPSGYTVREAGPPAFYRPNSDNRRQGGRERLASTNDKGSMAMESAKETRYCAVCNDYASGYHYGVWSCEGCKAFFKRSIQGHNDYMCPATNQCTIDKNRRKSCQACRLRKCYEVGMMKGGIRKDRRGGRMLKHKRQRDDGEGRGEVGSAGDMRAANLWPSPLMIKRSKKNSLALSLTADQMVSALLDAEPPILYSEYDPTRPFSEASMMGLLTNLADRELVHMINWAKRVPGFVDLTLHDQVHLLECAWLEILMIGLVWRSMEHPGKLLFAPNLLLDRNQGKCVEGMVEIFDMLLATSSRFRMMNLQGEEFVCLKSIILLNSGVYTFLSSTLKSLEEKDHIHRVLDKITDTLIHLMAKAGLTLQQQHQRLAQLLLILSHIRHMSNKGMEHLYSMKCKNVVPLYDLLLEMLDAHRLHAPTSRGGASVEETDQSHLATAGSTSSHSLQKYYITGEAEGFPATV

Assay [3] is described as follows: qHTS assay to identify small molecule phospholipidosis (PLD) inducers (AID 1259344; active = well fitted curve in the direction sought with a large enough effect; an effect the other way counts as inactive or inconclusive). The method in brief:
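Phospholipidosis is scored by imaging LipidTOX-stained pits in HepG2 cells exposed to compound for 24 h at 37 C; pit counts and integrated intensities per well and per cell serve as outputs.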

Assay [4] is described as follows: qHTS assay to identify small molecule HDAC inhibitors (AID 1259364). Note: top concentration of the series differs between compounds; nearly all actives have a fitted effect of over 45% in size. The method in brief: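 Wild-type HCT-116 cells were plated overnight, exposed to compounds for 2 h at 37 °C, then given HDAC-Glo class I/II luminogenic reagent for 30 min at room temperature before luminescence was read.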
Assay [5] is described as follows: qHTS assay to identify small molecule HDAC inhibitors - cell viability counter screen (AID 1259365). Note: series mostly up to about 92 µM; nearly all actives have a fitted effect of over 50% in size. The method in brief: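 CellTiter-Glo luminescence (30 min, room temperature) reported viability after a 2 h compound exposure at 37 C. Cells: wild-type HCT-116, 1,500 per well, seeded the night before.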
Assay [6] can be described thus: qHTS assay to identify small molecule agonists of the sonic hedgehog signaling (Shh) pathway - cell viability counter screen (AID 1259366). Note: nearly all actives have a fitted effect of over 50% in size. Note: potency is the fitted concentration of half-maximal effect. Summed up:
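Cytotoxicity counter screen: CellTiter-Fluor reagent added after 23 h compound exposure, then 1 h at 37C and fluorescence read. Cells were 3T3 Gli1-Luc, seeded 2,000 per well and dosed 4 h post-plating.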

Assay [7] is described as follows: qHTS assay to identify small molecule antagonists of the sonic hedgehog signaling (Shh) pathway - cell viability counter screen (AID 1259367). Note: nearly all actives have a fitted effect of over 55% in size. Note: potency is the fitted concentration of half-maximal effect. The method in brief: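 Cells: 3T3 Gli1-Luc, 2,000/well, 4 hr pre-incubation. Compounds in DMSO, then conditioned medium. Incubation 24 hr, 37C, 5% CO2. CellTiter-Fluor at 23 hr, 1 hr, fluorescence.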
The nature of assay [8]: qHTS assay to identify small molecule agonists of the sonic hedgehog signaling (Shh) pathway (AID 1259368; calls by dose curve; note: series mostly up to about 92 µM; nearly all actives have a fitted effect of over 15% in size). The method in brief:
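NIH/3T3-derived 3T3Gli1-Luc cells carrying a stably integrated Gli1 response element–firefly luciferase reporter were plated, left 4 hr at 37 C, then given compounds in DMSO for 24 hr. Luminescence was read 30 min after adding luciferase reagent.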

Assay [9] in a line: qHTS assay to identify small molecule agonists of the androgen receptor (AR) signaling pathway in the presence of an antagonist - cell viability counter screen (AID 1259379). Note: series mostly up to about 92 µM; nearly all actives have a fitted effect of over 25% in size. Summed up: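 MDA-kb2 human breast carcinoma cells (stable MMTV-luciferase, AR/GR responsive) were seeded 3,000 cells/well, pre-incubated 5 hr at 37C without CO2, then given 3.0uM nilutamide and compounds at 15 concentrations for 16 hr. Viability was read by CellTiter-Fluor fluorescence.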

Assay [10] can be described thus: qHTS assay to identify small molecule agonists of the estrogen receptor beta (ER-beta) signaling pathway - cell viability counter screen (AID 1259380). Note: nearly all actives have a fitted effect of over 30% in size. Note: potency is the fitted concentration of half-maximal effect. Summed up:
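ER-beta-UAS-bla HEK293T cells in medium with 2% charcoal-stripped FBS were preincubated 6 hr at 37C, dosed with compound in DMSO for 16 hr, then after the bla read, CellTiter-Glo was added for 30 min at room temperature; luminescence recorded.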

Assay [11] in a line: qHTS assay to identify small molecule antagonists of the estrogen receptor beta (ER-beta) signaling pathway - cell viability counter screen (AID 1259382). Note: series mostly up to about 92 µM; nearly all actives have a fitted effect of over 55% in size. Summed up: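 ER-beta-UAS-bla HEK293T cells (2,000/well, 2% charcoal-stripped FBS) were pre-incubated 6 hr at 37C, then given compound plus 1nM final 17-beta-estradiol for 16 hr. Viability was read in the same wells by CellTiter-Glo luminescence after 30 min at room temperature.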

Assay [12] concerns the target Estrogen receptor (Homo sapiens) (UniProt P03372). The assay can be described thus: qHTS assay to identify small molecule agonists of the estrogen receptor alpha (ER-alpha) signaling pathway in the presence of an antagonist (AID 1259383; calls by dose curve; note: top concentration of the series differs between compounds; nearly all actives have a fitted effect of over 15% in size). The method in brief: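 VM7Luc4E2 cells (endogenous full-length ER-alpha, 4×ERE-luciferase) were precultured 5 days in phenol red-free medium with 10% charcoal-stripped FBS, given 10.0nM ICI-182,780 (final), then treated with compounds at 15 concentrations for 22hr at 37C; luminescence read with ONE-Glo.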

Assay [13] is described as follows: qHTS assay to identify small molecule agonists or antagonists of the thyroid stimulating hormone receptor (TSHR) signaling pathway - wild type cell line counter screen (AID 1259384; calls by dose curve). The method in brief: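 Counter screen in untransfected Hek293: compounds (15-point titration, triplicate) plus phosphodiesterase inhibitor Ro20-1724 added after 18 h plating; 30 min RT. Intracellular cAMP via competitive d2/cryptate immunoassay, 1 h incubation.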

Assay [14] concerns the target Thyrotropin receptor (Homo sapiens) (UniProt P16473). The assay can be described thus: qHTS assay to identify small molecule antagonists of the thyroid stimulating hormone receptor (TSHR) signaling pathway (AID 1259385; calls by dose curve; note: nearly all actives have a fitted effect of over 20% in size). The method in brief:
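Antagonist mode: compound-treated TSHR-expressing HEK293 cells were stimulated with 1.5 ng/mL TSH (final) in presence of Ro20-1724 for 30 min at RT. HTRF cAMP detection after 1 h; each compound tested at 15 concentrations, triplicate.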

Assay [15] is described as follows: qHTS assay to identify small molecule agonists of the estrogen receptor alpha (ER-alpha) signaling pathway in the presence of an antagonist - cell viability counter screen (AID 1259386). Note: series mostly up to about 92 µM; nearly all actives have a fitted effect of over 30% in size. Summed up:
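VM7Luc4E2 cells (endogenous full-length ER-alpha, 4×ERE-luciferase) were held 5 days in phenol red-free medium with 10% charcoal-stripped FBS, plated, then given 10.0nM ICI-182,780 and compounds at 15 concentrations for 22hr at 37C; viability read by CellTiter-Fluor fluorescence.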

The nature of assay [16]: qHTS assay to identify small molecule antagonists of the sonic hedgehog signaling (Shh) pathway (AID 1259369; calls by dose curve; note: nearly all actives have a fitted effect of over 45% in size; note: potency is the fitted concentration of half-maximal effect). The method in brief: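 NIH/3T3-derived 3T3Gli1-Luc cells with stably integrated Gli1-Luc reporter were preincubated 4hr at 37 C, then given compounds in DMSO plus Shh conditioned medium and incubated 24hr. Firefly luciferase luminescence read after 30min reagent at room temperature.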

For assay [17], the target named is Estrogen receptor beta (Homo sapiens) (UniProt Q92731). The assay can be described thus: qHTS assay to identify small molecule agonists of the estrogen receptor beta (ER-beta) signaling pathway (AID 1259377; active = well fitted activation curve with a large enough effect in the signal ratio in the repeat runs, not every such curve was filed as active; the % refers to the signal ratio). Summed up: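 Ratiometric beta-lactamase FRET read-out came after 2 h substrate loading at room temperature. It followed 16 h compound treatment at 37C of GripTite HEK293T cells carrying a UAS-bla reporter, plated in 2% charcoal-stripped FBS medium.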
Sequence of Estrogen receptor beta (Homo sapiens) (Q92731 whole entry, looked up): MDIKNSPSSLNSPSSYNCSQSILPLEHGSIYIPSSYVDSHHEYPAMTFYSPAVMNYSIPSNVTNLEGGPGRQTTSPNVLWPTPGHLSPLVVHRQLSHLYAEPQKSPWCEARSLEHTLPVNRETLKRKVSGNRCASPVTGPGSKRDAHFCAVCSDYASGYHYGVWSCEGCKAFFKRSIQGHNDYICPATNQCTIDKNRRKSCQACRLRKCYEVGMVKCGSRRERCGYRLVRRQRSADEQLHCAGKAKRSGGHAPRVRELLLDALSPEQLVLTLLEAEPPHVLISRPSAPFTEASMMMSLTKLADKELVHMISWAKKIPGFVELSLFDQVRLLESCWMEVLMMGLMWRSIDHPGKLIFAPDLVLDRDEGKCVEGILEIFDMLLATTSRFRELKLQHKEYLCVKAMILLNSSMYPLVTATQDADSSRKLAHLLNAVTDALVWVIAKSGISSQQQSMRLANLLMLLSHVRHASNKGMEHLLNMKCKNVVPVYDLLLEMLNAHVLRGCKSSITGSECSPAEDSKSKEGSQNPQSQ

Assay [18] has the same target. The assay can be described thus: qHTS assay to identify small molecule antagonists of the estrogen receptor beta (ER-beta) signaling pathway (AID 1259378; active = well fitted inhibition curve with a large enough effect in the signal ratio in the repeat runs, not every such curve was filed as active; the % refers to the signal ratio). Summed up: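 Antagonist mode: compounds added to beta-lactamase reporter HEK293T ER-beta-UAS cells stimulated with E2 (1nM final), 16 hr at 37C. LiveBLAzer B/G FRET substrate, 2 hours room temperature, fluorescence read-out.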

Values joined by “and” are separate entries in the source; they are usually repeats but may differ in a detail not shown here. Identical values can stand only once. Results filed as inconclusive are left out. Some structures have more than one record in an assay (separate samples or runs), and their calls can disagree. Active and inactive are the calls of the source. Unless noted, calls come from the whole dose curve; as a rule, active = well fitted curve in the direction sought with a large enough effect in the repeat runs; inconclusive = weak or mixed curves; inactive = no such curve, though single readings can be large; an effect the other way counts as inactive or inconclusive.

Sequence of Thyrotropin receptor (Homo sapiens) (P16473 whole entry, looked up): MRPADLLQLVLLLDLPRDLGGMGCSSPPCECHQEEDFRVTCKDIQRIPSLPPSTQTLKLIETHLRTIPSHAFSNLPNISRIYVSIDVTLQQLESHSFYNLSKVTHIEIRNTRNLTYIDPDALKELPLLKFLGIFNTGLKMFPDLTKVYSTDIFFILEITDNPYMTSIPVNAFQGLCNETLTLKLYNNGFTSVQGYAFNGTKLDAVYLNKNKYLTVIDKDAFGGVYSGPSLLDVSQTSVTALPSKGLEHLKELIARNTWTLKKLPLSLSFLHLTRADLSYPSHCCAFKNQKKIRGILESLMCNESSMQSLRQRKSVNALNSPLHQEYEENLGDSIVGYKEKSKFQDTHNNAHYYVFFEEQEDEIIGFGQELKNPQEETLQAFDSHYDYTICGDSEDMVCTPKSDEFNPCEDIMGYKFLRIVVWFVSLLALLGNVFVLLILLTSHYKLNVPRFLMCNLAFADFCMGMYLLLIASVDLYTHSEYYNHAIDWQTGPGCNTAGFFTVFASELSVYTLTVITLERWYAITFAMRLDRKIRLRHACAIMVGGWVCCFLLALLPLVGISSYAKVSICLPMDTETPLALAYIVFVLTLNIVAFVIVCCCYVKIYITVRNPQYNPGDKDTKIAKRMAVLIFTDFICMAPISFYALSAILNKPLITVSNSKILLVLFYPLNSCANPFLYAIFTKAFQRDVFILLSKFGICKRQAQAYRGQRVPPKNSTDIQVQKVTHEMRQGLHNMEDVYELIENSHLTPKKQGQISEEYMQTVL

For `O=C(O)c1cc(=O)[nH]c(=O)[nH]1`, the Potency result in [1], in assay [2], in assay [3], in assay [4], in assay [6] and in assay [8] was “inactive” throughout. For the same compound, the Potency entry in assay [9], in assay [10], in assay [11], in assay [12], in [13] and in assay [14] was “inactive” throughout. In [15], the Potency entry is “inactive”. In assay [5], the result was inactive. For the same compound, in [7], the Potency entry was “inactive and 16.8 µM (active)”.

Consider `COc1cc([C@H]2Oc3cc([C@H]4Oc5cc(O)cc(O)c5C(=O)[C@@H]4O)ccc3O[C@@H]2CO)ccc1O`, for which the Potency result in [1], in [2], in assay [3], in [8], in assay [9] and in assay [10] was “inactive” in each case. The Potency result in [11], in assay [12] and in assay [15] was “inactive” each time. Besides, the result in assay [5] was inactive. The Potency is 24.3 µM (active) and inactive in [6]; 27.2 µM (active) and inactive in assay [7]; 19.3 µM (active) in assay [16].

With `FC(F)(F)C(Cl)Br` (stereo not drawn), the Potency result in assay [1], in [2], in assay [3], in [4], in assay [6] and in assay [7] was “inactive” throughout. The Potency entry in assay [8], in [17], in assay [18], in assay [9], in [10] and in [11] was “inactive” throughout. Moreover, the Potency result in [12], in assay [14] and in [15] was “inactive” in each case. In assay [5], the compound was called inactive.

Consider `Cc1ccc(S(=O)(=O)NCl)cc1`, for which the Potency result in assay [1], in assay [2], in [3], in assay [4], in [6] and in assay [7] was “inactive” throughout. Further, the Potency entry in assay [8], in assay [9], in assay [10], in assay [11], in assay [12] and in assay [13] was “inactive” throughout. Besides, the Potency entry in assay [14] and in assay [15] was “inactive” each time. Further, the result in assay [5] was inactive.

In the case of `C/C=C/C(=O)N(CC)c1ccccc1C`, the Potency entry in assay [1], in assay [2], in assay [3], in [4], in assay [6] and in [7] was “inactive” each time. Further, the Potency entry in [8], in assay [16], in assay [9], in assay [10], in assay [11] and in assay [12] was “inactive” in each case. Further, the Potency result in assay [14] and in [15] was “inactive” each time. Also, the compound was classed as inactive in [5].

As to `CCC(Cc1c(I)cc(I)c(N)c1I)C(=O)O` (stereo not drawn), the Potency result in [1], in [2], in [3], in assay [4], in assay [6] and in assay [7] was “inactive” throughout. Also, the Potency entry in assay [8], in assay [16], in assay [9], in assay [11], in assay [12] and in [14] was “inactive” in each case. The Potency result in assay [15] is “inactive”. Further, the compound was classed as inactive in assay [5]. Further, the Potency in assay [10] was 33.3 µM (active).

For the compound `C[C@]12C=CC(=O)C=C1CC[C@H]1[C@@H]3C[C@@H](O)[C@](O)(C(=O)CO)[C@@]3(C)C[C@H](O)[C@@]12F`, the Potency entry in assay [1], in assay [2], in assay [3], in assay [4], in [6] and in assay [7] was “inactive” in each case. Further, the Potency entry in [8], in [16], in assay [9], in assay [10], in assay [11] and in assay [12] was “inactive” throughout. Moreover, the Potency result in [13], in [14] and in assay [15] was “inactive” in each case. Also, the outcome in assay [5] was inactive.

With `CC(=O)Oc1c(C)c(C)c2c(c1C)CC[C@@](C)(CCC[C@H](C)CCC[C@H](C)CCCC(C)C)O2`, the Potency result in assay [1], in assay [2], in assay [3], in [6], in assay [7] and in [8] was “inactive” each time. In addition, the Potency result in assay [9], in assay [10], in [11], in assay [12], in assay [14] and in assay [15] was “inactive” throughout. Moreover, the result in assay [5] was inactive.

Source of the values: PubChem BioAssay (Tox21).
